The source made the active and inactive calls.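 How the source made its calls: active means fitted half-maximal concentration AC50 at or below ten times the highest valid tested dose, with signal falling as DNA is displaced (actives reach about 34 µM in these data); inconclusive means flat fit at moderate signal loss, or poor fit quality; inactive means the rest, including signal rising instead of falling.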

These results are taken from PubChem BioAssay AID504727 (Broad Institute, 2011).

A short description of the assay: acridine orange-DNA binding displacement – biochemical, fluorescence polarization, cherry-picked samples, set 2, artefact control for KSHV LANA DNA-binding inhibitor project, dose response (AID 504727).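 On activity change, negative = DNA displacement: 0% = median of neutral control wells and -100% = mitoxantrone positive control wells.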 The following applies: series mostly up to 35 µM; activity change, negative = DNA displacement: at the top concentration. In general terms: Polarisation of emitted light reports the rotation of a fluorescent probe.
For `CCNc1ccc2noc3c2c1C(=O)c1ccccc1-3`, the concentration at half-maximal activity (AC50) is 0.935 µM (active). Turning to `CC(C)[C@H](NC(=O)c1ccccc1F)C(=O)NC1CCCCCCC1`, the “activity change, negative = DNA displacement” value (“activity change” for short) was 4.11% (inactive).

Consider `O=C(O)c1ccccc1NS(=O)(=O)c1ccc(N/N=C/c2ccc(O)c(O)c2)c([N+](=O)[O-])c1`, for which the “activity change” value is 2.24% (inactive).

As for `CCC(=O)Oc1ccc2c(c1)O/C(=C\c1ccco1)C2=O`, the “activity change” value was -9.88% (inactive). For `CCOc1ccc(Nc2ccc(N)c(S(=O)(=O)O)c2)cc1`, the “activity change” value was 3.32% (inactive).

As to `Cc1cccc(N2C(=O)c3cccc4c(N)ccc(c34)C2=O)c1`, the AC50 is 4.82 µM (active).

On to `Cc1nn(C)c(C)c1N1C(=O)c2cccc3c(N)ccc(c23)C1=O`, for which the AC50 is 0.768 µM (active). As for `Nc1nc(C(F)(F)F)cc(=O)[nH]1`, the “activity change” value is 1.02% (inactive). Consider `Nc1c(C(=O)Nc2ccccc2F)sc2nc(Cc3ccccc3)cc(C(F)(F)F)c12`, for which the AC50 was 20.2 µM (active). Turning to `COc1cccc2c1C(=O)c1c(O)c3c(c(O)c1C2=O)C[C@](O)(C(C)=O)C[C@H]3O[C@@H]1C[C@@H](N)[C@@H](O)[C@@H](C)O1`, the AC50 is 2.98 µM (active). For `CCCCn1nc(CC(=O)O)c2ccccc2c1=O`, the “activity change” value was 2.89% (inactive). With `CCCN(CCC)S(=O)(=O)c1ccc(C(=O)OCCN2C(=O)c3cccc4c(N5CCOCC5)ccc(c34)C2=O)cc1`, the AC50 was 6.89 µM (active).

As for `Cc1ccc(N(C)C(=O)C2CCCN2S(=O)(=O)c2ccc3c(c2)n(C)c(=O)c(=O)n3C)cc1` (stereo not drawn), the “activity change” value was 4.43% (inactive). For the molecule `Cc1ccc(C(=O)c2coc3ccc(O)c(Cl)c23)cc1`, the “activity change” value was 2.25% (inactive).

In the case of `CC(=O)OCCCn1c(C)[n+](C)c2cc(Cl)c(Cl)cc21`, the “activity change” value is 4.62% (inactive). `S=c1[nH]nc([C@@H]2C[C@H]2c2ccccc2)n1-c1ccccc1Cl`: the “activity change” value was 2.19% (inactive). `Cc1ccc(S(=O)(=O)/N=C2/C=C(Sc3ncn[nH]3)C(=O)c3ccccc32)cc1`: the “activity change” value is -0.37% (inactive). Regarding `COc1cc2c(cc1OC)-c1cc3ccc4c(c3c[n+]1CC2)OCO4`, the AC50 was 32.2 µM (active). For the molecule `CCc1noc(C)c1C(=O)NCCc1c[nH]c2ccccc12`, the “activity change” value was -5.51% (inactive). Take `CN(N=Nc1ccc([N+](=O)[O-])cc1)c1ccccc1`: the AC50 was 11 µM (active). As for `Cc1cccc(NC(=O)CN2C(=O)NC(C)(c3ccc4ccccc4c3)C2=O)n1` (stereo not drawn), the “activity change” value was 1.9% (inactive). Consider `COc1cccc(/C=N/NC(=O)C(=O)NCc2cccnc2)c1O`, for which the “activity change” value was 2.98% (inactive). For the molecule `Cc1cc(C)nc(SCC(=O)N/N=C/c2cc(C)n(-c3ccccc3C)c2C)n1`, the “activity change” value is -4.94% (inactive). `Cc1ccc(NC(=S)N/C(=N/S(=O)(=O)c2ccccc2)c2ccccc2)cc1`: the “activity change” value was 0.102% (inactive). With `COC(=O)c1ccccc1-c1c2ccc(=N)cc-2oc2cc(N)ccc12`, the half-maximal activity concentration (AC50) is 0.035 µM (active). In the case of `CCCn1c(SCC(=O)NCc2cccs2)nc2c1c(=O)n(C)c(=O)n2C`, the “activity change” value is 5.06% (inactive). Turning to `COc1ccc(OCC(=O)N2CCN(c3cccc(C(F)(F)F)c3)CC2)cc1`, the “activity change” value is 4.78% (inactive). `CCOC(=O)C(C)(C)N(Cc1ccccc1C)S(=O)(=O)c1ccc(Cl)c([N+](=O)[O-])c1`: the “activity change” value is 3.3% (inactive).

For the molecule `COc1ccc(-c2cc(C(F)(F)F)n3ncc(C(=O)N4CCCCC4c4cccnc4)c3n2)cc1` (stereo not drawn), the “activity change” value is 5.21% (inactive).

Take `Cc1cc(S(=O)(=O)NC2CCN(Cc3ccccc3)CC2)c(C)cc1Cl`: the “activity change” value was 5.78% (inactive). Consider `CC(C)CCN1C(=O)c2cccc3c(N)ccc(c23)C1=O`, for which the AC50 was 7.39 µM (active). In the case of `O=[N+]([O-])c1cc(-n2cnnn2)ccc1N1CCC(Cc2ccccc2)CC1`, the “activity change” value was -4.6% (inactive). Consider `O=C(NCC1CCCO1)c1cccc(S(=O)(=O)N(Cc2ccccc2)c2ccccc2)c1` (stereo not drawn), for which the “activity change” value was -1.69% (inactive). Turning to `COc1cccc(NC(=O)CN(C)C(=O)c2cc3ccccc3cc2OC)c1`, the “activity change” value was 4.45% (inactive).

As to `Cc1cc(C)n2nc(C(=O)OC(C)C(=O)c3cc(C)c(C)cc3C)nc2n1` (stereo not drawn), the “activity change” value is 3.62% (inactive). As to `Fc1ccc(-c2cc(C(F)(F)F)nc(-n3cc(Cl)cn3)n2)cc1`, the “activity change” value was 5.26% (inactive). For the molecule `c1ccc2[nH]c3cc4ncnc4cc3nc2c1`, the AC50 was 11.7 µM (active). `O=C(O)c1[nH]c2ccccc2c1C(c1cc(Cl)cc([N+](=O)[O-])c1O)c1c(C(=O)O)[nH]c2ccccc12`: the “activity change” value is 5.18% (inactive).

As a reminder, the AC50 is the concentration giving half of the maximal activity seen.
